Measurements reported in PubChem BioAssay (Tox21).
Records with an inconclusive call do not appear. Entries that show only a call come without a potency. Activity calls are given as the source filed them. Unless noted, calls follow the shape of the dose curve; as a rule, active = well fitted curve in the direction sought with a large enough effect in the repeat runs; inconclusive = weak or mixed curves; inactive = no such curve, though single readings can be large; an effect the other way counts as inactive or inconclusive.

Assays:
[1] = qHTS assay for small molecules that induce genotoxicity in human embryonic kidney cells expressing luciferase-tagged ATAD5 (AID 651632); also: nearly all actives have a fitted effect of over 15% in size
Summary of the method: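 Cells were seeded at 2,000 per well, dosed with compound, and incubated 16 hr at 37C in 5% CO2. Luciferase activity was then quantified after a 30 min room-temperature incubation with Amplite.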

[2] = qHTS assay for small molecule agonists of the p53 signaling pathway - cell viability (AID 651633; calls by dose curve; also: nearly all actives have a fitted effect of over 30% in size; also: potency is read from the fitted curve at half-maximal effect)
Summary of the method: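 p53RE-bla cells were treated with compound for 16 hours at 37 C. Cytotoxicity was then measured as CellTiter-Glo luminescence after 30 min at room temperature.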

[3] = qHTS assay for small molecule disruptors of the mitochondrial membrane potential - cell viability (AID 720634; calls by dose curve;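 also: human HepG2 liver cancer cells; nearly all actives have a fitted effect of over 20% in size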)
Summary of the method: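 Cytotoxicity was measured by ATP quantitation in HepG2 wells that had first been treated with compound for 1 hr and stained with m-MPI dye; CellTiter-Glo incubation was 30 min at room temperature.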

[4] = qHTS assay to test for compound auto fluorescence at 590 nm (red) in HepG2 cells (AID 720674)
Summary of the method: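 Fluorescence at 590 nm emission following 540 nm excitation was recorded from HepG2 wells one hour after compound transfer, with DMSO-only wells as vehicle and Rose Bengal sodium equivalency as the scale.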

[5] = qHTS assay to test for compound auto fluorescence at 535 nm (green) in HepG2 cells (AID 720675)
[6] = qHTS assay to test for compound auto fluorescence at 460 nm (blue) in HEK293 cells (AID 720678)
Summary of the method: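 Intrinsic compound fluorescence is recorded in live HEK293 cultures after overnight incubation at 37C, 5% CO2, using excitation 405 nm and emission 460 nm. Values are referenced to triamterene.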

[7] = qHTS assay to test for compound auto fluorescence at 590 nm (red) in HEK293 cells (AID 720679)
Summary of the method: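 Red autofluorescence, HEK293 cells: 2,000 cells/well; attach 4-5 hr 37C; add 23 nL cpd or DMSO; incubate o/n 37C 5% CO2; read Ex540/Em590; Rose Bengal sodium reference.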

[8] = qHTS assay to test for compound auto fluorescence at 535 nm (green) in HEK293 cells (AID 720680)
[9] = qHTS assay to test for compound auto fluorescence at 460 nm (blue) in HEK293 cell free culture (AID 720681)
Summary of the method: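 Compounds were added to cell-free DMEM with 10% FBS and fluorescence read directly. The blue channel used 405 nm excitation and 460 nm emission, with triamterene as the reference fluorophore.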

[10] = qHTS assay to test for compound auto fluorescence at 535 nm (green) in HEK293 cell free culture (AID 720682)
Summary of the method: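 Compounds were pin-transferred into cell-free DMEM with 10% FBS, and green fluorescence was read at excitation 485 nm and emission 535 nm. Intensities were expressed as fluorescein-equivalent values.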

[11] = qHTS assay to test for compound auto fluorescence at 590 nm (red) in HEK293 cell free culture (AID 720683)
Summary of the method: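 Cell-free wells of DMEM with 10% FBS received compound, and intrinsic fluorescence was read at excitation/emission 540/590 nm. Values expressed as equivalence to Rose Bengal sodium.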

[12] = qHTS assay to test for compound auto fluorescence at 590 nm (red) in HepG2 cell free culture (AID 720684)
Summary of the method: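 Auto fluorescence equivalency versus Rose Bengal sodium, red channel Ex/Em 540/590 nm; compounds in cell-free MEM/10% FBS; DMSO vehicle control.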

[13] = qHTS assay to test for compound auto fluorescence at 460 nm (blue) in HepG2 cell free culture (AID 720685)
Summary of the method: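 Cell-free plates of MEM plus 10% FBS received 23 nL compound or DMSO vehicle; blue-channel (405/460 nm) intensity scored against triamterene as reference fluorophore.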

[14] = qHTS assay to test for compound auto fluorescence at 535 nm (green) in HepG2 cell free culture (AID 720686)
[15] = qHTS assay to test for compound auto fluorescence at 460 nm (blue) in HepG2 cells (AID 720687)
Summary of the method: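 HepG2 cells in MEM with 10% FBS, attached overnight at 37 C, were exposed to compound or DMSO for 1 hr at 37 C, 5% CO2. Blue fluorescence was read at 405/460 nm, with triamterene as reference fluorophore.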

[16] = biological target: Glucocorticoid receptor (Homo sapiens) (UniProt P04150); experiment: qHTS assay to identify small molecule antagonists of the glucocorticoid receptor (GR) signaling pathway (AID 720692; active = well fitted inhibition curve with a large enough effect in the signal ratio in the repeat runs, not every such curve was filed as active; the % refers to the signal ratio; also: potency is read from the fitted curve at half-maximal effect)
Summary of the method: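 Antagonism was scored as loss of dexamethasone-driven (5 nM final) reporter signal in HeLa cells bearing a glucocorticoid response element–beta-lactamase construct, after 18 h compound exposure at 37 C and 2 h FRET substrate loading.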

[17] = qHTS assay for small molecule disruptors of the mitochondrial membrane potential (AID 720635); also: potency is read from the fitted curve at half-maximal effect
Summary of the method: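 HepG2 cells exposed to compound 1 hr at 37C, then Mito-MPS dye 30 min. Ratio read of aggregate (540/590 nm) versus monomer (490/535 nm) fluorescence.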

[18] = biological target: Glucocorticoid receptor (Homo sapiens) (UniProt P04150); experiment: qHTS assay to identify small molecule agonists of the glucocorticoid receptor (GR) signaling pathway (AID 720691; active = well fitted activation curve with a large enough effect in the signal ratio in the repeat runs, not every such curve was filed as active; the % refers to the signal ratio); settings: GR-bla HeLa, beta-lactamase reporter ratio, 18 h; activation: at 62.4 µM (top of the series)
Summary of the method: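 Steps: seed GR-bla HeLa cells, incubate 4 h at 37 C/5% CO2; pin-transfer DMSO-dissolved compounds; incubate 18 h at 37 C; add LiveBLAzer B/G FRET substrate; after 2 h at room temperature, measure fluorescence.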

[19] = qHTS assay for small molecules that induce genotoxicity in human embryonic kidney cells expressing luciferase-tagged ATAD5 - cell viability (AID 651634; calls by dose curve; also: nearly all actives have a fitted effect of over 25% in size)
Summary of the method: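 Cells (HEK293T, luciferase-tagged ATAD5) are seeded at 2,000 per well, dosed with compound or DMSO vehicle, and incubated 15.5 hr at 37C and 5% CO2. CellTiter-Fluor is added for 30 min before fluorescence is measured.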

Sequence of Glucocorticoid receptor (Homo sapiens) (P04150 whole entry, looked up): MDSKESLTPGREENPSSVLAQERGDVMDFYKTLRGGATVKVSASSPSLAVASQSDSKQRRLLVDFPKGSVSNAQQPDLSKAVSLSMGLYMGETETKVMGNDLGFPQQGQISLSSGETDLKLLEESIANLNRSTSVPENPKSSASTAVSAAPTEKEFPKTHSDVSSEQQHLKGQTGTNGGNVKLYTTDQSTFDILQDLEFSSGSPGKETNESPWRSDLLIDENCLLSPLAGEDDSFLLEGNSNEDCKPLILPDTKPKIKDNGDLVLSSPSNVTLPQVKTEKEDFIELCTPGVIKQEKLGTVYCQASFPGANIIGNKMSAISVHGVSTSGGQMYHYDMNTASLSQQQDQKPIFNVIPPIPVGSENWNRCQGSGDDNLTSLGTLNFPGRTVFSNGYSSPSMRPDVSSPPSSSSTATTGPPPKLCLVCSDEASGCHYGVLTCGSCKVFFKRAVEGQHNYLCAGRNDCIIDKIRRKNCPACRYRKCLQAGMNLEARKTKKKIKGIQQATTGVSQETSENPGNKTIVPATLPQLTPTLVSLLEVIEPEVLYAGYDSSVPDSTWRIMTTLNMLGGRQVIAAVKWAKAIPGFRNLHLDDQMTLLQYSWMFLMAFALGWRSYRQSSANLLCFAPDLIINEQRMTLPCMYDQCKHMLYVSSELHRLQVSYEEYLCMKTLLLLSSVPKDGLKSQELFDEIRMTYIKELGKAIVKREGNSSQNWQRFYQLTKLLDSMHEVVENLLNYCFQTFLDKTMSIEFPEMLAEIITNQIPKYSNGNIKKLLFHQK

Compound | Potency [1] | Potency [2] | Potency [3] | Potency [4] | Potency [5] | Potency [6] | Potency [7] | Potency [8] | Potency [9] | Potency [10] | Potency [11] | Potency [12] | outcome [13] | Potency [14] | outcome [15] | Potency [16] | Potency [17] | Potency [18] | Potency [19]
C/C1=C2N=C(/C=C3N=C(/C(C)=C4\[N-][C@@](C)([C@@H]5N=C1[C@](C)(CCC(=O)NCC(C)OP(=O)(O)O[C@H]1[C@@H](O)[C@@H](n6cnc7cc(C)c(C)cc76)O[C@@H]1CO)[C@H]5CC(N)=O)[C@@](C)(CC(N)=O)[C@@H]4CCC(N)=O)[C@@](C)(CC(N)=O)[C@@H]\3CCC(N)=O)C(C)(C)[C@@H]/2CCC(N)=O.CC(=O)O.[Co] (some centres not stated) | inactive | inactive | inactive | inactive | inactive | inactive | inactive | inactive | inactive | inactive | inactive | inactive | inactive | inactive | inactive | inactive |  |  | 
CC1=C(C(=O)OCCN(Cc2ccccc2)c2ccccc2)C(c2cccc([N+](=O)[O-])c2)C(P2(=O)OCC(C)(C)CO2)=C(C)N1 (configuration not stated) | inactive | inactive | inactive | inactive | inactive | inactive | inactive | inactive | inactive | inactive | inactive | inactive | inactive | inactive | inactive |  | 26.6 µM (active) |  | 
CC1(S(=O)(=O)O)CC(=O)c2ccccc2C1=O (configuration not stated) | inactive | 26.6 µM (active) | inactive | inactive | inactive |  | inactive |  | inactive | inactive | inactive | inactive | inactive | inactive | inactive |  |  |  | 
COC(=O)C1=C(C)NC(C)=C(C(=O)O[C@H]2CCN(Cc3ccccc3)C2)[C@H]1c1cccc([N+](=O)[O-])c1 | inactive | inactive | inactive | inactive | inactive | inactive | inactive | inactive | inactive | inactive | inactive | inactive | inactive | inactive | inactive | 23.9 µM (active) |  | inactive | 
OCC(S)CS (configuration not stated) | inactive | 26.6 µM (active) | inactive | inactive | inactive | inactive | inactive | inactive |  | inactive | inactive | inactive | inactive | inactive | inactive |  | inactive |  | 
C[C@]12CCC(=O)C[C@@H]1CC[C@@H]1[C@@H]2CC[C@]2(C)C=CC[C@@H]12 | inactive | inactive |  | inactive | inactive | inactive | inactive |  | inactive | inactive | inactive | inactive | inactive | inactive | inactive | inactive |  | inactive | inactive
Cc1cccc(Nc2ncccc2C(=O)O)c1C | inactive | inactive | inactive | inactive |  | inactive | inactive | inactive | inactive | inactive | inactive |  | inactive | inactive | inactive |  |  |  | 
CC(CN1c2ccccc2Sc2cccnc21)N(C)C (configuration not stated) | inactive | inactive | inactive | inactive | inactive | inactive | inactive | inactive | inactive | inactive | inactive | inactive | inactive | inactive | inactive |  |  | inactive | 
